Of roughly 7,900 targets only a part is listed; those with a hit were picked by preference. About 0.6% of all pairs of compound and target were hits. A number with no mark means an inactive call.
Experiments:
Assay in all cases: log2 fold change, soluble protein after heating vs DMSO (PISA); higher = thermal stabilisation; K562 cells, 10 uM, 30 min; active = over 0.2 and 3.5 SD of the protein, either way, in both replicates (recomputed)
[1] = biological target: YWHAB (UniProt P31946)
In short: (§1)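 Aliquots of K562 cells (2×10^6 cells/mL) treated with 10 μM compound for 30 min were heated for 3 min over 48°C-58°C. After pooling and extraction in PBS with 0.5% NP-40 at 4°C, soluble protein from a 21,000xg, 90 min spin was quantified by TMTpro 16plex LC-MS/MS with channel sums equalised. Thermal stability is expressed against control samples, from duplicates, as a log2 fold change.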

[2] = biological target: YWHAQ (UniProt P27348)
In short: as §1

[3] = biological target: YWHAZ (UniProt E7ESK7)
In short: as §1

[4] = biological target: YWHAZ (UniProt P63104)
YWHAZ (UniProt P63104), sequence (P63104 whole entry, looked up): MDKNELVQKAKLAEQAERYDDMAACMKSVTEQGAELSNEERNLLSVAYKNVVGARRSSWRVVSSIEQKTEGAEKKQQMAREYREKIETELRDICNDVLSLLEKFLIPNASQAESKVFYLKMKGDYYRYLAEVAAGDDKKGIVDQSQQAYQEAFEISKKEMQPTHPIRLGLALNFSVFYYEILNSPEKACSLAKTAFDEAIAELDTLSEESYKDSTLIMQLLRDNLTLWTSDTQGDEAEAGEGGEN
In short: as §1

[5] = biological target: YY1 (UniProt P25490)
In short: as §1

[6] = biological target: ZADH2 (UniProt Q8N4Q0)
In short: as §1

[7] = biological target: ZBTB21 (UniProt Q9ULJ3)
ZBTB21, sequence (Q9ULJ3 whole entry, looked up): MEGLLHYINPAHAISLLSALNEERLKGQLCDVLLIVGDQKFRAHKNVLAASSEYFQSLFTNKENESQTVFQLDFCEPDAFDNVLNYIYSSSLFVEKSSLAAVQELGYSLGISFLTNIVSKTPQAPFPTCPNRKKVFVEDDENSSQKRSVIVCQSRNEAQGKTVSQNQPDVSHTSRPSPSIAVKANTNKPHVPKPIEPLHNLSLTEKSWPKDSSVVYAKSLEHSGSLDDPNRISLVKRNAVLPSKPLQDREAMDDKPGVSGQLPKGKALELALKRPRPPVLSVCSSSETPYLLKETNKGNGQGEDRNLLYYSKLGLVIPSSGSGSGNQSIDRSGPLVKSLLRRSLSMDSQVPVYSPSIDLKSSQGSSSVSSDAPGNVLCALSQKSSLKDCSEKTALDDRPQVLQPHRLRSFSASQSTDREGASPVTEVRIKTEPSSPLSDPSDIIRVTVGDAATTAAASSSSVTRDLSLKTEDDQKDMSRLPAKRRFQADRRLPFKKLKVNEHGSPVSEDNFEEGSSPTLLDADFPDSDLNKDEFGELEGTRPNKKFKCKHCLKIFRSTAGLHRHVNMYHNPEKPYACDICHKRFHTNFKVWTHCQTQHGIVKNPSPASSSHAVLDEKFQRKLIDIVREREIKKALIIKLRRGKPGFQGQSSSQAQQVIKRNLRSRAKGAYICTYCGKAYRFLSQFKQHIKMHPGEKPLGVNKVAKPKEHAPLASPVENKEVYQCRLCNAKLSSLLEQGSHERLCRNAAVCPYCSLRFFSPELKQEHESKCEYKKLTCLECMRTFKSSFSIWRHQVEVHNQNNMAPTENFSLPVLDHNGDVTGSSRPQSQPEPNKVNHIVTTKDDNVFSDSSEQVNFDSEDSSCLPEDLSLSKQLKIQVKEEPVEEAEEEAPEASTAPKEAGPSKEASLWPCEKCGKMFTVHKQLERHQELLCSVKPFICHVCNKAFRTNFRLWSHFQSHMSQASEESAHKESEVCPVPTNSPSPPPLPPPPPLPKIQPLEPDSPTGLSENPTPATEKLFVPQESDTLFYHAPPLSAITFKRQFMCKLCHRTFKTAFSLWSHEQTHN
In short: as §1

[8] = biological target: ZBTB43 (UniProt O43298)
ZBTB43, sequence (O43298 whole entry, looked up): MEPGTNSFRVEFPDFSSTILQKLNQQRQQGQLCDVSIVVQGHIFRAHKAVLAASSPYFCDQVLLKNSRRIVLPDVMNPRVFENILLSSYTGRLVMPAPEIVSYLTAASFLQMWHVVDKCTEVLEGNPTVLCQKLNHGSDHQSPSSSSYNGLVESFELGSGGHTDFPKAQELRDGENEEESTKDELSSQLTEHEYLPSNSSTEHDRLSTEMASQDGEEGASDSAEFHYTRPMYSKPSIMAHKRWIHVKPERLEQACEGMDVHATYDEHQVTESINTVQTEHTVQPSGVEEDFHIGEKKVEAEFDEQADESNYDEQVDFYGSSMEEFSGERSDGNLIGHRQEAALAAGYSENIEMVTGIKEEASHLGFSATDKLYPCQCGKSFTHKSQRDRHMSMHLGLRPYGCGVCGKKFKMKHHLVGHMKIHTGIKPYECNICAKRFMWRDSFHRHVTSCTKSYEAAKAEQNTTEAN
In short: as §1

[9] = biological target: ZC3H18 (UniProt Q86VM9)
ZC3H18, sequence (Q86VM9 whole entry, looked up): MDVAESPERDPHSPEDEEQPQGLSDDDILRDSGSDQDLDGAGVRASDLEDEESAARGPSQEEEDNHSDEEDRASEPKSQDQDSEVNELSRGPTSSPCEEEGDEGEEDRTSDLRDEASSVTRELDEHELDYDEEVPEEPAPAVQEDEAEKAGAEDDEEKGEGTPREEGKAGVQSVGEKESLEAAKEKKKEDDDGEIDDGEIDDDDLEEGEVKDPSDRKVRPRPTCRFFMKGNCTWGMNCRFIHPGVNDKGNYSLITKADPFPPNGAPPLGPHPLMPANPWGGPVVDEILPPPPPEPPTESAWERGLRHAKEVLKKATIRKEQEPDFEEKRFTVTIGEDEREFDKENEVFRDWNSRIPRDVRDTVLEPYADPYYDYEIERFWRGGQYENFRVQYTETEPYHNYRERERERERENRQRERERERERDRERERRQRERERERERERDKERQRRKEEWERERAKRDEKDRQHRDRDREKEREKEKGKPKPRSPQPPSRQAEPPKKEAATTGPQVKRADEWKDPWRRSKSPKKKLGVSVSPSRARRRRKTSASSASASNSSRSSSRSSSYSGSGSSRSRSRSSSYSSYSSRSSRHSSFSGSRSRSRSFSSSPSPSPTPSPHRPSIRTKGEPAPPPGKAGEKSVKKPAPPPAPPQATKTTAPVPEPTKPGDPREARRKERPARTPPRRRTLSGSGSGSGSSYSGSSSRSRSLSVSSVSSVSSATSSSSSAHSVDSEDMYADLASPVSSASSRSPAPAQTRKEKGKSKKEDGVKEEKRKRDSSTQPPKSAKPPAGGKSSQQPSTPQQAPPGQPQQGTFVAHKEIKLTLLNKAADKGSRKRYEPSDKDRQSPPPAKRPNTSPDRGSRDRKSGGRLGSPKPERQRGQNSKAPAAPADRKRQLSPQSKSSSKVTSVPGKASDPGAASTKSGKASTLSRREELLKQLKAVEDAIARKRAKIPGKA
In short: as §1

[10] = biological target: ZC3H8 (UniProt Q8N5P1)
ZC3H8, sequence (Q8N5P1 whole entry, looked up): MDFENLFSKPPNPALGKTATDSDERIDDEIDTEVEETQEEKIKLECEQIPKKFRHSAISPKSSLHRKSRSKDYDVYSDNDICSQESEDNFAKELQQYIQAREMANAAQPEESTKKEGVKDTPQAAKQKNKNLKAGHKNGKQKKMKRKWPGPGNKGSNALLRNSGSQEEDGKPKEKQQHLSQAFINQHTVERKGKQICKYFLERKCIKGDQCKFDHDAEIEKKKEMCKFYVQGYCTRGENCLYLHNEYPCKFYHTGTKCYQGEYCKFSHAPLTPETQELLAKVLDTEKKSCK
In short: as §1

[11] = biological target: ZC3HC1 (UniProt Q86WB0)
ZC3HC1, sequence (Q86WB0 whole entry, looked up): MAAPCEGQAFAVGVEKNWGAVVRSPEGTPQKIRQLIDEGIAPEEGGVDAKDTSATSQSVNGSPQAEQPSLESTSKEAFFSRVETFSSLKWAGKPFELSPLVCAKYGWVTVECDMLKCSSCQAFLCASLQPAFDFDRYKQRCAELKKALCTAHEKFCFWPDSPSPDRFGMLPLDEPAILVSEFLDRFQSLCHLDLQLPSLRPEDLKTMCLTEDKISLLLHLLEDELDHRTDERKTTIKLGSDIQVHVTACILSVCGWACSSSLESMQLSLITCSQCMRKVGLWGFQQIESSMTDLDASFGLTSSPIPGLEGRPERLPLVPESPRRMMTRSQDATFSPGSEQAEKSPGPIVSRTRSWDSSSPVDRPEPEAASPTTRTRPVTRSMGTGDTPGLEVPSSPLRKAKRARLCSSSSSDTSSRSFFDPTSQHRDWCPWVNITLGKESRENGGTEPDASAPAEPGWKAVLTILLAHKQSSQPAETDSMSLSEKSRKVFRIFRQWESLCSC
In short: as §1

[12] = biological target: ZCCHC9 (UniProt Q8N567)
ZCCHC9, sequence (Q8N567 whole entry, looked up): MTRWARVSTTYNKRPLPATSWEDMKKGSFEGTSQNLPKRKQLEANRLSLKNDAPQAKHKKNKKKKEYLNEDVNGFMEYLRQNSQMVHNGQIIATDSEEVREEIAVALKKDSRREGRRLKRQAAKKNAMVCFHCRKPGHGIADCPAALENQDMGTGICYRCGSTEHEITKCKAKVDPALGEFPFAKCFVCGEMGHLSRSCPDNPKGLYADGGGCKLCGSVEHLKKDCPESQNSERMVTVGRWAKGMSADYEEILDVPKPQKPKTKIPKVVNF
In short: as §1

[13] = biological target: ZDHHC17 (UniProt Q8IUH5)
In short: as §1

[14] = biological target: ZDHHC20 (UniProt Q5W0Z9)
ZDHHC20, sequence (Q5W0Z9 whole entry, looked up): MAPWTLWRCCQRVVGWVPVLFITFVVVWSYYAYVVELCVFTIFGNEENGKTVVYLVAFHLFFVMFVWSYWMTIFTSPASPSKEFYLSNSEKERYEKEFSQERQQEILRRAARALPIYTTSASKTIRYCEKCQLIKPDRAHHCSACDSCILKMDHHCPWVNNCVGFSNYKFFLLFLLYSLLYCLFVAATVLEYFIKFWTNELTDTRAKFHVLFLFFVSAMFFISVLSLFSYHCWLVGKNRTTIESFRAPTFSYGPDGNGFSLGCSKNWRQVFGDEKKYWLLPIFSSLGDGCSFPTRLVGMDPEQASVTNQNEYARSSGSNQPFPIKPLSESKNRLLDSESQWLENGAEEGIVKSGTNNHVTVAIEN
In short: as §1

[15] = biological target: ZDHHC5 (UniProt Q9C0B5)
In short: as §1

[16] = biological target: ZDHHC7 isoform 2 (UniProt Q9NXF8)
In short: as §1

[17] = biological target: ZDHHC8 isoform 3 (UniProt Q9ULC8)
In short: as §1

[18] = biological target: ZDHHC6 (UniProt Q9H6R6)
ZDHHC6, sequence (Q9H6R6 whole entry, looked up): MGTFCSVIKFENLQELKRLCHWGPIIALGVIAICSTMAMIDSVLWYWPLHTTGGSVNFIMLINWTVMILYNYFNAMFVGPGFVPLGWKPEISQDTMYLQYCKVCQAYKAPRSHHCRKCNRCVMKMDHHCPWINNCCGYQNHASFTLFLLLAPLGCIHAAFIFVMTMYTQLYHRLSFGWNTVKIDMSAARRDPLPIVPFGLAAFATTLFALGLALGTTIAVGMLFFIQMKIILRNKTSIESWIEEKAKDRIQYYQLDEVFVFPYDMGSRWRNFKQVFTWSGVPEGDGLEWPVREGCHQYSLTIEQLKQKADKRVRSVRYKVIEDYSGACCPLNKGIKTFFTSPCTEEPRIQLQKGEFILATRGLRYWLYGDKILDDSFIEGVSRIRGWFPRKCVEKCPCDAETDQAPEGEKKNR
In short: as §1

[19] = biological target: ZBTB17 isoform 2 (UniProt Q13105)
In short: as §1

[20] = biological target: ZCCHC17 (UniProt Q9NP64)
In short: as §1

YWHAB, sequence (P31946 whole entry, looked up): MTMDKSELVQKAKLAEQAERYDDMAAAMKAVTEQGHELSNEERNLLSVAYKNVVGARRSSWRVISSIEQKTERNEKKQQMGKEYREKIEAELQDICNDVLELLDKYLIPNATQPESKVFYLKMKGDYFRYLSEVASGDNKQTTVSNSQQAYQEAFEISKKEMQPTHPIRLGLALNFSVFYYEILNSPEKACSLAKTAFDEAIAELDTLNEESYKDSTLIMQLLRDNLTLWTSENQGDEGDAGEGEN

| SMILES | log2 fold change [1] | log2 fold change [2] | log2 fold change [3] | log2 fold change [4] | log2 fold change [5] | log2 fold change [6] | log2 fold change [7] | log2 fold change [8] | log2 fold change [9] | log2 fold change [10] | log2 fold change [11] | log2 fold change [12] | log2 fold change [13] | log2 fold change [14] | log2 fold change [15] | log2 fold change [16] | log2 fold change [17] | log2 fold change [18] | log2 fold change [19] | log2 fold change [20] |
| --- | --- | --- | --- | --- | --- | --- | --- | --- | --- | --- | --- | --- | --- | --- | --- | --- | --- | --- | --- | --- |
| COc1ccc(Cn2ccc3ccc(C(=O)NO)cc32)cc1 | -0.028 | 0.3 | 0.006 | -0.002 | 0.069 | 0.008 | 0.026 | 0.094 | -0.009 | -0.128 | 0.13 | -0.05 | 0.137 | -0.034 | -0.01 | -0.022 | 0.07 |  |  |  |
| Cc1ccc(C(=O)N(CCCN)[C@@H](c2nc3cc(Cl)ccc3c(=O)n2Cc2ccccc2)C(C)C)cc1 [ispinesib] | 0.053 | 0.241 | -0.11 | 0.149 | -0.147 | -0.107 | -0.09 | 0.164 | 0.039 | -0.016 | -0.027 | -0.353 | 0.023 | -0.076 | -0.035 | 0.126 |  |  |  |  |
| Cc1ccc(-n2nc(C(C)(C)C)cc2NC(=O)Nc2ccc(OCCN3CCOCC3)c3ccccc23)cc1 [doramapimod] | 0.022 | -0.12 | 0 | 0.013 | -0.037 | -0.013 | 0.069 | -0.029 | 0.052 | 0.038 | -0.056 | 0.169 | 0.264 (active) | -0.025 | 0.027 | 0.113 | 0.359 |  |  |  |
| c1cn2cc(-c3ccc4cn[nH]c4c3)nc(Nc3ccc(N4CCOCC4)cc3)c2n1 [entospletinib] | 0.009 | -0.017 | 0.161 | 0.006 | 0.022 | 0.053 |  | 0.137 | 0.097 | -0.034 | 0.005 | 0.168 | 0.059 | -0.02 | 0.071 | 0.027 |  | -0.058 |  |  |
| Cc1cc(SCc2sc(-c3ccc(C(F)(F)F)cc3)nc2C)ccc1OCC(=O)O | 0.005 | 0.119 | -0.02 | 0.012 | 0.002 | -0.027 | 0.043 | 0.041 | -0.034 | -0.039 | 0.199 |  | -0.04 | -0.249 | -0.03 | -0.075 | 0.031 |  |  |  |
| O=C(Nc1nc2ccccc2n1CCN1CCOCC1)c1cccc([N+](=O)[O-])c1 [IRAK-1-4 Inhibitor I] | 0.127 | 0.084 | 0.005 | 0.105 | -0.026 | 0.036 | 0.006 | -0.043 | -0.036 | -0.098 | -0.017 | -0.085 | -0.008 | -0.044 | -0.043 | 0 | -0.049 |  |  |  |
| CO[C@H]1C[C@@H]2CC[C@@H](C)[C@@](O)(O2)C(=O)C(=O)N2CCCC[C@H]2C(=O)O[C@H]([C@H](C)C[C@@H]2CC[C@H](n3cnnn3)[C@H](OC)C2)CC(=O)[C@H](C)/C=C(\C)[C@@H](O)[C@@H](OC)C(=O)[C@H](C)C[C@H](C)/C=C/C=C/C=C/1C [zotarolimus] | 0.015 | 0.196 | -0.072 | 0.107 | -0.01 | 0.07 | 0.004 | -0.036 | 0.041 | 0.029 | 0.052 | -0.044 | 0.039 | -0.15 | -0.085 | -0.245 |  |  |  |  |
| CNCc1ccc(-c2[nH]c3cc(F)cc4c3c2CCNC4=O)cc1 [rucaparib] | -0.078 | -0.016 | -0.057 | -0.041 | -0.05 | -0.071 |  | -0.272 | 0.029 | 0.19 | -0.047 | 0.4 | -0.034 | 0.115 | 0.086 | -0.067 |  | 0.176 |  |  |
| CN1CCN(CCOc2cc(OC3CCOCC3)c3c(Nc4c(Cl)ccc5c4OCO5)ncnc3c2)CC1 [saracatinib] | 0.014 | 0.234 | -0.076 | 0.064 | 0.047 | 0.005 | -0.149 | -0.147 | -0.072 | 0.088 | 0.024 |  | -0.009 | -0.045 | 0.034 | 0.034 | 0.188 |  |  |  |
| Oc1cc(-c2nc(-c3ccccc3)[nH]c2-c2ccncc2)ccc1Cl | -0.02 | 0.284 | -0.068 | 0.096 | -0.053 | 0.121 | -0.067 | -0.064 | 0.015 | -0.076 | 0.024 | -0.271 | 0.002 | -0.232 | 0.01 | 0.026 |  |  |  |  |
| Cn1cncc1[C@@](N)(c1ccc(Cl)cc1)c1ccc2c(c1)c(-c1cccc(Cl)c1)cc(=O)n2C [tipifarnib] | 0.059 | -0.112 | 0.127 | -0.123 | 0.009 | -0.053 | -0.02 |  | 0.111 | 0.043 | -0.183 | 0.113 | 0.032 | -0.014 | 0.013 | -0.047 |  | 0.086 |  |  |
| CCn1c(C(=O)N(C2CC2)C2CC2)cc2c3c(ncn3C)c(Nc3cc(C)n(C)n3)nc21 | 0.027 | 0.039 |  | 0.017 | 0.044 | 0.154 | -0.038 | -0.033 | 0.018 | -0.034 | -0.059 | 0.003 | -0.061 | -0.023 | -0.012 | 0.011 |  |  | 0.005 |  |
| CC[C@@H]1C(=O)N(C)c2cnc(Nc3ccc(C(=O)NC4CCN(C)CC4)cc3OC)nc2N1C1CCCC1 | -0.055 | -0.141 | 0.1 | -0.083 | -0.149 | 0.153 |  | -0.061 | -0.008 | 0.181 | -0.163 | 0.246 | -0.009 | 0.031 | 0.035 | 0.083 |  | -0.114 |  |  |
| CC1=C(C(=O)Nc2cc3cn[nH]c3cc2F)C(c2ccc(C(F)(F)F)cc2)CC(=O)N1 (stereo not given) | 0.001 | 0.107 |  | 0.058 | 0.059 | -0.014 | 0.033 | -0.04 | 0.022 | -0.072 | 0.057 | 0.012 | -0.013 | 0.047 | 0.022 | 0.114 | -0.083 |  |  |  |
| COC(=O)[C@H](CCSC)NC(=O)c1ccc(NC[C@@H](N)CS)cc1-c1ccccc1 | 0.016 | 0.019 |  | -0.002 | 0.014 | 0.052 | -0.022 | 0.018 | 0.045 | -0.009 | -0.093 | 0.081 | 0.01 | 0.028 | 0.054 | 0.019 |  |  |  | 0.033 |
| O=C(CCCCCCC(=O)Nc1ccccc1)NO [vorinostat] | -0.02 | 0.39 |  | -0.013 | 0.134 | 0.002 | 0.079 | -0.005 | 0.091 | -0.039 | 0.04 | -0.065 | -0.079 | -0.021 | -0.02 | 0.006 |  | -0.108 |  |  |
| Cc1cc(Nc2cc(CN3CCOCC3)c3nc(C)c(Cc4ccc(Cl)cc4F)n3n2)n[nH]1 [gandotinib] | -0.25 (active) | -0.071 |  | 0.084 | -0.012 | 0.128 | 0.074 | 0.043 | 0.017 | 0.15 | -0.157 | 0.265 | 0.052 | 0.018 | -0.041 | 0.034 |  | -0.018 |  |  |

— the supplement of paper PMC10849652
